Laboratory results published in PubChem BioAssay AID1508600 (Functional Genomics Laboratory (NCATS/FGL), 2020).
Among all 53,000 sequences or so, about 3,700 (7%) were called active. Only a selection was taken, and actives are over-represented in it overall. Values without a mark were called inactive.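 How the source made its calls: active means gene knockdowns whose robust z-score for IL-1 alpha signal is at least 2 or at most -2, so actives lie on both sides; inactive means the rest.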

Test: Components of the Cytosolic LPS Sensing Pathway: Gene Identification via Genome-wide siRNA Screen;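 further: robust z of the log signal after scaling to non-targeting control siRNA wells of the plate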
Conditions: RAW264.7 macrophages, IL-1a HTRF, actives lie on both sides, screened at 100 nM (by protocol), cells primed 5 h with Pam3CSK4 first
In short: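 Read-out: IL-1a HTRF on supernatant, divided by plate negative-control median ×100, log-transformed and converted to robust z-score. Cells were RAW264.7 given 100 nM siRNA, Pam3CSK4-primed 5 hours, then LipidA-transfected 24 hour.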

Sequence | z-score
CCCUGUUACGAAGUUUAACTT against Slc17a7 | -1.27
GGCGAAAUGAACACAAAGCTT against Edf1 | 0.983
GCAGAAAUUAACAAGUCUCTT against Kif2c | 0.816
GGAGGAGAUGAUAAAGAUUTT against Glyr1 | -0.987
GCAGAGUCACCUUACUAACTT against Fam122b | -0.0407
CCCAGUUCUGUCCUACUUATT against Efcab6 | -2.79 (active)
GGAGUGGGAGAAGAUGGAATT against Mbd4 | 2.17 (active)
GGACGGUGACAAGAACAACTT against Tnnc1 | 1.72
GGUAUUGGAUCAUUUACAATT against Nae1 | -0.0968
GCCUAUUGUAGUGUUACAUTT against Cyp2c67 | -0.887
GGACCAGACAGGAAGUAUUTT against Snx20 | 2.3 (active)
GGCAGACAGUCUAACAGAUTT against Krt6a | 0.283
GCAGGUGAAGAGUGAUUUUTT against Il10 | 0.318
GGAAACUCCGUCCCAAUUGTT against Trim68 | 1.39
CGAACAAGCCAUGUUUACATT against Gvin1 | 0.811
GGCCAAAGUCCACACAAGUTT against Naaa | 2.12 (active)
CCGAGGUUGUGAAACGAUGTT against Trp63 | -1.47
GGAAAAGGUGACCUGUCUCTT against Slc44a1 | -1.77
GGUUGCACUUUUUCAUAGUTT against Bcl2l2 | 0.97
GCCUUUGUACAAUGACUAUTT against Prpf38a | -0.127
GCAGUCGCUUUGUUUUAUATT against Olfr1204 | -0.225
GGGUGUCAUAUAUAUUGCUTT against Gpr83 | 0.889

Sequence | z-score
GCGAACAGUUGAAUAGAUUTT against Slc25a46 | -0.108
CCUCGAAACUCAUUUCCAGTT against Prkch | -0.603
GGUCGUGUACAAGUACAUATT against Mrps24 | 2.24 (active)
CCAAACACUAUGUGACAAGTT against Trim8 | -0.626
GGAAGACACACAGUACAUGTT against Rfx2 | 2.92 (active)
GGCAUCUCUUUGCUUGAAUTT against Lalba | -0.86
GGCUCACCUGAUACACUUUTT against Ramp2 | 0.707
CCAACUUUCUCUUAGGAAATT against Igfl3 | -0.487
CAAUCCUCAACGAUUACAUTT against Ncor1 | 2.05 (active)
GCUAUGUGGGAAGUUUCAUTT against Tmem263 | 0.924
GCCACAUCGUAGACAAGUATT against Zfp41 | -2.71 (active)
CUCCUCAGUCAACAAGAACTT against Hoxc11 | 0.176
GCGAACAUGUGUUUUACGUTT against H4c8 | 1.14
GUGUACGUCUGUUAACACATT against Dad1 | -2.1 (active)
GGAGACGGAGCUGUUAGAUTT against Plcb1 | -0.104
GCAUCUACCUUCUAUUACUTT against Gpsm1 | 0.533
GGGAAUAUGUGAAACAGACTT against Syk | -0.229
GGGUAUUCCUUCCAACACCTT against Lrrc4 | -2.14 (active)
GGGCUCUAGCUAAAAACGATT against Med10 | 1.23
GCACCCUACCUGCUAAUGUTT against Slitrk1 | 3.59 (active)
CCGAAUUCCAACCUAGAGCTT against Yipf5 | -1.38
CCUUAGGUCUAAGUAAUCUTT against Dnase1l1 | 2.3 (active)

Sequence | z-score
GGUGGAUGAUAAUGUUCUUTT against Gcnt3 | 0.911
GCCAAUAUUUGUUUUUGAGTT against Ranbp3l | 0.0685
GGAGAUUGGCUUCCAGAAATT against Slc38a7 | 0.494
AGUGAAGAAAUGUUUGACATT against Raet1b | -1.08
GGCCCAAGCUCAACACAAUTT against Aida | 2.31 (active)
GGCCUUUCACAACAUAAAATT against Chil6 | -0.808
GGUACAAGAUAUUGUGAAATT against Fgd3 | 0.0612
GGUGAAAAGAGAUUUGAAUTT against Sp4 | 0.587
GGGCUAAGGACAGAAUUACTT against Tusc2 | -0.0196
CCGCUGUUUUCAACUGUGCTT against Asb10 | -0.773
UCCAUUUCGACCCUUGUACTT against Romo1 | -2.88 (active)
GGGCUUUCUCCAAUCGUAATT against Gm4876 | 0.603
CCUAUUGAGUCAUCCAUCGTT against Utp25 | -0.586
GGCUACUGUAGGAAGAAAUTT against Defb20 | 1.7
GCUUAAUCAACUGGUACUATT against Olfr19 | -1.7
GCAGGACUUACAUGAGAAUTT against Fam13c | 0.534
GGGUACAGUCCGAUACAGUTT against Nploc4 | -1.79
GCAGUGAUCAGGUAAUGAATT against Igf2 | 0.431
CGUGAGAUCAUUGAUGUGGTT against Ankrd2 | -1.16
GGCUUUUGAAGCCAUCAAGTT against Mrpl57 | -1.2
GGGUGAGAUAAUUGAAAAGTT against Slc12a6 | 0.607
GGCUGCUUAGCUUUAAUGGTT against Ccdc177 | -0.674

Sequence | z-score
CGAAGAAUGACGAUGAUAUTT against Ppp4r3a | -2.41 (active)
GGGUUGUGGCUGCUACUAUTT against Pira2 | 2.18 (active)
GGUGAGUUAUAAAAGACCATT against Pex12 | -0.0509
GGGAGAGUGUUUGUUCAUUTT against Dusp1 | -0.082
GGAAUACGUAUACUUCAGCTT against Dipk1c | 0.495
GAUCAACCUGAGCUCCAGUTT against Olfr25 | 2 (active)
GGACACAUAAUGUCUACCUTT against Unc93a | -0.629
CGGAUGAGGUUUCUUUUAUTT against Phkb | 0.415
CCCAGUUGACAGGAGACCATT against Hps6 | 1.13
GAGUGUGCAUUUUGUUAGUTT against Olfr136 | 0.763
GGACCUGUCUUCAUUGGAGTT against Ngb | 0.981
GCAACUGAGAGAUGUCAUCTT against Gbp6 | -0.806
GGAUGAUUCAUUCAGUGAUTT against Adcy9 | 0.918
GGAAGUAUCGAGAUUCAUGTT against Pitpnm3 | 0.0165
GGUUUUAAAGCACUUUGUATT against Jazf1 | 0.288
GGGCAGUCCGUUUCUUAACTT against Kptn | 0.815
CCUGGGUUGGAUAAAACUUTT against 6030458C11Rik | -0.0611
GGGCUCACAUUGUACACACTT against Nckap5 | 0.525
GGUGGAUUAAGUCUCAAAATT against Pcdhb22 | 0.592
GGCCCAAGGAAUAAUCAAGTT against Satb2 | 2.48 (active)
GGUUCUGACUUGAGAAAACTT against Clba1 | 1.41
CCUCUUAUCUCGAACAUUATT against Dsn1 | 0.95

Sequence | z-score
GGAUUUGUCAUCCACUUCUTT against Sez6 | -1.79
CGUGGAUGAGAACUAACCUTT against Rpl31 | 1.24
GGUGUUUGAUAAUGAAGAGTT against Dnah1 | -0.214
GCUAGAGUCCAUAAACAAUTT against Olfr1148 | -0.0654
GCCUUCAGGACGAUUUAUUTT against Pla2g7 | 1.19
GGGUAUGGCAUAAAUGUCCTT against Zpbp | -2.75 (active)
GGACUUUCUGAGUAAGAAUTT against Coa8 | -0.873
GCUUCUAACUCUGUGAGGGTT against Defb29 | -2.8 (active)
GGAAGACACAUUUUUCCAUTT against Serpinb9e | 0.733
GGUUAAGCAGAAAUUAAGATT against Supt20 | -0.551
CCACAGACAGUUAUUACUGTT against Adgre1 | -1
GGUAGAUGGCAUCUACUAUTT against Josd2 | 0.663
GCUUGUAGGUGGAUACAUGTT against Slc30a4 | -0.161
GGCAGAUGUACUGAUUAAATT against Tmprss11g | 1.05
GGAGAUGAUACAUAAUCUATT against Psmd12 | -0.0292
GGAGUUAGAAACUCAUUUUTT against Ppargc1b | 1.5
GGAAAUGAAGCAUCUGUAUTT against Txnip | -2.3 (active)
CCCACUAAAAUCCUAUCUCTT against Ggta1 | -2.57 (active)
GGCAUAUGUUGAAACUAUUTT against Sel1l3 | 1.29
CGCAGCAGGAAUCAGGAAUTT against Tsr1 | 0.222
